{
  "source": "PubChem BioAssay (NCATS)",
  "key": {"KB-3-1": {"tested_on": "KB-3-1", "experiment": "Cytotoxic Profiling of Annotated Libraries Using Quantitative High-Throughput Screening (AID 1296008); further: nearly all actives have a fitted effect of over 60% in size; further: potency means the concentration at half of the fitted maximal effect", "details": "Five cell lines viability, CellTiter-Glo ATP luminescence, 48-72 h; max response: active compounds read low", "in_short": "(§1)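 Cytotoxicity was measured as CellTiter-Glo ATP luminescence, read after 10 min at room temperature. Compound treatment of the cells lasted 48 or 72 hr at 37 degrees Celsius in a qHTS format.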"}, "NIH3T3 [1]": {"tested_on": "NIH3T3", "experiment": "Cytotoxic Profiling of Annotated Libraries Using Quantitative High-Throughput Screening (AID 1296008)", "details": "Five cell lines viability, CellTiter-Glo ATP luminescence, 48-72 h; max response: active compounds read low", "in_short": "as §1"}, "NIH3T3 [2]": {"tested_on": "NIH3T3", "experiment": "qHTS assay to identify novel small-molecules to repurpose for Merkel cell carcinoma treatment (AID 1296009)", "details": "MCC and control cell lines, CellTiter-Glo viability, 72 h; at 44.8 µM (top of the series) unless noted", "in_short": "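72 hr, 37 degree celsius; NPC 8-pt / MIPE 11-pt dose response; compound pinned in DMSO; CellTiter-Glo, 10 min RT, luminescence; normalized to no-cell and DMSO controls.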"}, "C33A": {"tested_on": "C33A", "experiment": "Primary qHTS to identify gynecologic anti-cancer compounds using libraries of approved drugs and bioactive compounds (AID 1345084)", "details": "Gynecologic cancer cell panel viability, ATPlite luminescence, 48 h; series mostly up to 57.5 µM", "in_short": "(§2)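 Luminescence from the ATPlite ATP-monitoring reagent indicates viable cell number; lower signal means cytotoxicity. Cells received compound 16 h after seeding and were exposed for 48 h across five concentrations.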"}, "CASKI": {"tested_on": "CASKI", "experiment": "Primary qHTS to identify gynecologic anti-cancer compounds using libraries of approved drugs and bioactive compounds (AID 1345084)", "details": "Gynecologic cancer cell panel viability, ATPlite luminescence, 48 h; series mostly up to 57.5 µM", "in_short": "as §2"}, "Es-2": {"tested_on": "Es-2", "experiment": "Primary qHTS to identify gynecologic anti-cancer compounds using libraries of approved drugs and bioactive compounds (AID 1345084)", "details": "Gynecologic cancer cell panel viability, ATPlite luminescence, 48 h; series mostly up to 57.5 µM", "in_short": "as §2"}, "HeLa": {"tested_on": "HeLa", "experiment": "Primary qHTS to identify gynecologic anti-cancer compounds using libraries of approved drugs and bioactive compounds (AID 1345084)", "details": "Gynecologic cancer cell panel viability, ATPlite luminescence, 48 h; series mostly up to 57.5 µM", "in_short": "as §2"}, "Hek293T": {"tested_on": "Hek293T", "experiment": "Primary qHTS to identify gynecologic anti-cancer compounds using libraries of approved drugs and bioactive compounds (AID 1345084)", "details": "Gynecologic cancer cell panel viability, ATPlite luminescence, 48 h, control line for the selectivity index; series mostly up to 57.5 µM", "in_short": "as §2"}, "JEG-3": {"tested_on": "JEG-3", "experiment": "Primary qHTS to identify gynecologic anti-cancer compounds using libraries of approved drugs and bioactive compounds (AID 1345084)", "details": "Gynecologic cancer cell panel viability, ATPlite luminescence, 48 h; series mostly up to 57.5 µM", "in_short": "as §2"}, "OV90": {"tested_on": "OV90", "experiment": "Primary qHTS to identify gynecologic anti-cancer compounds using libraries of approved drugs and bioactive compounds (AID 1345084)", "details": "Gynecologic cancer cell panel viability, ATPlite luminescence, 48 h; series mostly up to 57.5 µM", "in_short": "as §2"}},
  "note": "Several values for one entry are separate records, joined by “and”; a condition that tells them apart may be missing. Equal entries are not always repeated. Results filed as inconclusive are left out. Entries that show only a call come without a potency. A number with no mark means an inactive call. Activity calls are given as the source filed them. The call rests on the fitted dose curve; in most records, active means well fitted curve in the direction sought with a large enough effect; inconclusive means small, poorly fitted or top-dose-only effect, or another doubt; inactive means no such curve, though single readings can be large; an effect the other way counts as inactive or inconclusive. Wherever outcome is given: nearly all actives have a fitted effect of over 60% in size. Wherever potency is given: potency means the concentration at half of the fitted maximal effect.",
  "data": [
    {"smiles": "CC(C)(O)[C@H]1O[C@H]2CC[C@@]3(C)[C@@](O)(CC[C@H]4Cc5c([nH]c6ccccc56)[C@@]43C)C2=CC1=O", "values": [
      {"measurement": "max response", "setting": "KB-3-1", "value": 9.13, "unit": "%"},
      {"measurement": "outcome", "setting": "NIH3T3 [1]", "value": "inactive"},
      {"measurement": "outcome", "setting": "NIH3T3 [2]", "value": "inactive [at 17.4 µM]"},
      {"measurement": "Potency", "setting": "C33A", "value": "inactive"},
      {"measurement": "Potency", "setting": "CASKI", "value": "inactive"},
      {"measurement": "Potency", "setting": "Es-2", "value": "inactive"},
      {"measurement": "Potency", "setting": "HeLa", "value": "inactive"},
      {"measurement": "Potency", "setting": "Hek293T", "value": "inactive"},
      {"measurement": "Potency", "setting": "JEG-3", "value": "inactive"},
      {"measurement": "Potency", "setting": "OV90", "value": "inactive"}
    ]},
    {"smiles": "COc1cc2c(cc1OC)[C@@]13CCN4CC5=CCO[C@H]6CC(=O)N2[C@H]1[C@H]6[C@H]5C[C@H]43", "values": [
      {"measurement": "max response", "setting": "KB-3-1", "value": "8.18% and 2.14%"},
      {"measurement": "max response", "setting": "NIH3T3 [1]", "value": 1.02, "unit": "%"},
      {"measurement": "Potency", "setting": "C33A", "value": "inactive"},
      {"measurement": "Potency", "setting": "CASKI", "value": "inactive"},
      {"measurement": "Potency", "setting": "Es-2", "value": "inactive"},
      {"measurement": "Potency", "setting": "HeLa", "value": "inactive"},
      {"measurement": "Potency", "setting": "Hek293T", "value": "inactive"},
      {"measurement": "Potency", "setting": "JEG-3", "value": "inactive"},
      {"measurement": "Potency", "setting": "OV90", "value": "inactive"}
    ]},
    {"smiles": "CO[C@@H]1[C@H](O)[C@@H](O[C@@H]2C[C@H]3CC[C@@H]4C(CC[C@]5(C)[C@@H](C6=CC(=O)OC6)CC[C@]45O)[C@@]3(C)[C@H](O)C2)O[C@H](C)[C@@H]1O[C@@H]1O[C@H](CO)[C@@H](O)[C@H](O)[C@H]1O", "note": "(stereo partly drawn)", "values": [
      {"measurement": "Potency", "setting": "KB-3-1", "value": "0.432 µM (active)"},
      {"measurement": "outcome", "setting": "NIH3T3 [1]", "value": "inactive"},
      {"measurement": "outcome", "setting": "NIH3T3 [2]", "value": "inactive [at 17.4 µM]"},
      {"measurement": "Potency", "setting": "C33A", "value": "0.199 µM (active)"},
      {"measurement": "Potency", "setting": "CASKI", "value": "1.26 µM (active)"},
      {"measurement": "Potency", "setting": "Es-2", "value": "0.398 µM (active)"},
      {"measurement": "Potency", "setting": "HeLa", "value": "0.562 µM (active)"},
      {"measurement": "Potency", "setting": "Hek293T", "value": "0.398 µM (active)"},
      {"measurement": "Potency", "setting": "OV90", "value": "2.24 µM (active)"}
    ]}
  ]
}
